# In PubChem BioAssay (NCI):
# Where “and” joins values, the source holds several entries; their conditions need not be identical. Equal entries are not always repeated. About 83,000 compounds went through this panel and 20% of them were active in at least one assay; those are over-represented in the sample as a whole.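 Growth was measured after 48 h exposure to one concentration of compound in 96-well plates. Values under 10 count as active.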 A number with no mark means an inactive call. Calls of active or inactive are those of the source.
# Tested on: HL-60(TB) leukemia
# Assay: NCI-60 one-dose screen, 48 h (100 = growth as untreated, 0 = no growth, -100 = all killed)
# Settings: 10 µM unless noted
row,SMILES,growth
1,Clc1cc(Cl)cc(N2N=C(c3cccc(Nc4ccncc4)c3)CC2c2ccc3c(c2)OCO3)c1 (stereo not given),8.01% (active)
2,O=C(Nc1ccc(OCc2nnc(-c3ccccc3)o2)c(F)c1)Nc1ccc(Cl)c(Cl)c1,58.5%
3,O=C1C(Cl)=C(Nc2ccc3cn[nH]c3c2)C(=O)c2ccccc21,-69.2% (active)
4,COc1ccc(-c2nc(N)ncc2Oc2ccccc2OC)c(O)c1,-21.8% (active)
5,O=C(O)C(O)c1ccccc1 (stereo not given),97.3%
6,Nc1nc2c(c3ncccc13)C(c1ccc(Cl)c(Cl)c1)Cc1ncccc1-2 (stereo not given),-7.14% (active)
7,Cc1cc(NC(=O)CSCC(=O)O)no1,88.9%
8,CC(C)(C)CC(C)(C)c1ccc(OCCOCC[N+](C)(C)CC(=O)[O-])cc1,96.1%
9,O=C(C(=Cc1ccccc1)C(=O)c1ccccc1)c1ccccc1,13% and 110%
10,O=C1NC(=O)c2c1c1c3ccccc3ccc1c1[nH]c3ccc(Br)cc3c21,18.7%
11,Cc1ccc(-c2nc3ccc(Cl)cc3c(=O)n2N2C(=O)CSC2c2ccccc2Cl)cc1 (stereo not given),97.1%
12,O=C(N/N=C/c1ccccc1O)c1ccncc1,29.8%
13,COc1ccc(-c2csc(NC(=O)N3CCN(c4cc5c(cc4F)c(=O)c(C(=O)O)cn5C4CC4)CC3)n2)cc1,-11.6% (active)
14,Cc1[nH]c(C(=O)Nc2ccccc2OCc2cccc(C(=O)NCCN)c2)c(Cl)c1Cl,45%
15,COc1cc(Nc2c(C#N)cnc3cc(OCCCN4CCN(C)CC4)c(OC)cc23)c(Cl)cc1Cl,6.54% (active)
